Screening results: PubChem, several laboratories
The list is not random: actives were taken first. Their share in the collection is about 4%.
HIF-2a block = HIF-2a inhibition. 786-0 RCC cells HIF-2a reporter, luciferase luminescence, overnight. inhibition, % at 18.8 µM. hit rate 0.72% among 360,000;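 active means inhibition of the luminescence signal of 40% or more relative to plate controls, in a single-dose primary screen at 18.75 µM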
TWEAK-Fn14 inh = inhibitors of TWEAK-Fn14 interaction signaling; TWEAK-stimulated Fn14 reporter cells, luciferase luminescence, 8 h; hit rate 2% among 360,000; inhibition, % at 10 µM; in the data active means inhibition above about 50%
TROY NFkB inh = blocks TROY-dependent signaling in reporter cells; Q293 LMP1-TROYcd NF-kB luciferase reporter, 4 h; inhibition, % at 10 µM; hit rate 0.98% among 360,000; AID 1347056;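 active means compounds whose plate-normalised and pattern-corrected inhibition of the luciferase reporter signal at the single screening dose is 50% or more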
EBV LMP1 NFkB = inhibitors of Epstein-Barr LMP1-induced NF-kappaB reporter | LMP1-induced NF-kappaB luciferase reporter cells, luminescence | inhibition, % at 12.5 µM | hit rate 0.69% among 350,000; in the data active means inhibition above about 41%;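 further: 0% = neutral control wells and 100% = reference inhibitor control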
Peg3 prom inh-1 = Peg3 promoter activity inhibition; HeLa PEG-Prom luciferase reporter, luminescence, overnight; inhibition, % at 20 µM; hit rate 1.7% among 360,000;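 active means inhibition of at least 50% at 20 µM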
MITF TRPM1 inh = inhibitors of MITF-driven TRPM1 promoter in melanoma cells; AID 488899; SK-MEL-5 TRPM1 promoter luciferase, 24 h; inhibition, % at 12.5 µM; hit rate 0.83% among 330,000;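 active means mean inhibition across replicates of 60% or more, whatever share of single replicates reaches that level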
Peg3 prom inh-2 = Peg3 promoter inhibition confirmation. shares compounds with Peg3 prom inh-1. HeLa PEG-Prom luciferase reporter, luminescence, overnight. inhibition, % at 20 µM. hit rate 84% among 1,300. AID 602417;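 active means at 20 µM dose, 40% or more inhibition averaged across four replicates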
Mdm2 MdmX conf = confirmation of inhibitors of human Mdm2/MdmX interaction, set 2; shares compounds with HIF-2a block; SaOS-2 split-luciferase Mdm2/MdmX complementation, luminescence; hit rate 99% among 740; inhibition, % at 8 µM;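 active means mean inhibition of the luminescence signal across two replicates at or above 26 percent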
Target sequence (O15151 whole entry, looked up): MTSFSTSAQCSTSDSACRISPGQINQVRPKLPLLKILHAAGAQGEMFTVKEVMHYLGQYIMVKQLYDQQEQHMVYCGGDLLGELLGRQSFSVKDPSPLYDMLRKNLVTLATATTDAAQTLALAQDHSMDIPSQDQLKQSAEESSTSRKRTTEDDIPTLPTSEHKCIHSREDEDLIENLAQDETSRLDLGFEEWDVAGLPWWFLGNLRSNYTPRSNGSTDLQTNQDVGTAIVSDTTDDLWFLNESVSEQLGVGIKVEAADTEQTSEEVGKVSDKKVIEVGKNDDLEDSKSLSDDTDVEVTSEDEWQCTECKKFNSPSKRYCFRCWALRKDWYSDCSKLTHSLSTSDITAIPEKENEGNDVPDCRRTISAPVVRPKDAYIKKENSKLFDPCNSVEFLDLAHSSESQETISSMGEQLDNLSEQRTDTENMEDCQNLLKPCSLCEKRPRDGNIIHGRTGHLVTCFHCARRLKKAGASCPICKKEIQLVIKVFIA
Target sequence (Q00987 whole entry, looked up): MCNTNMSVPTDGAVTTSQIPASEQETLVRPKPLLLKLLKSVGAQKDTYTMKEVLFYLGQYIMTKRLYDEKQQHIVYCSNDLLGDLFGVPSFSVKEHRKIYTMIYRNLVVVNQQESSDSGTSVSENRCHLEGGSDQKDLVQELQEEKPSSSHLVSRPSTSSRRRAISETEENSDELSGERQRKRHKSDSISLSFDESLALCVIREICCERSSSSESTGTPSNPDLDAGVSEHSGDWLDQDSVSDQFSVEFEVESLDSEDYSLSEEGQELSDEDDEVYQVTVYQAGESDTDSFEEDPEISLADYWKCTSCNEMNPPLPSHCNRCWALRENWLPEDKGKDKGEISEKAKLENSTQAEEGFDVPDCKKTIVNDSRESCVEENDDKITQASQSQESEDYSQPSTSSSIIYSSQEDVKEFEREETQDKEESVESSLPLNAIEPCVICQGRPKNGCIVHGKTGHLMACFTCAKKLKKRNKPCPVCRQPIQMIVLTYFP
HIF-2a conf = HIF-2a inhibition, single concentration confirmation. shares compounds with HIF-2a block. 786-0 RCC cells, HIF-2a luciferase reporter luminescence, overnight. inhibition, % at 18.8 µM. hit rate 56% among 1,800. AID 651580;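 active means mean inhibition across four replicates of at least 40 percent at the single tested concentration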
HIF-1a counter = HIF-1a inhibition counter-screen for HIF-2a hits; MiaPaCa-2 HIF-1a luciferase reporter, desferoxamine, overnight; hit rate 72% among 1,800; shares compounds with HIF-2a block; AID 651589; inhibition, % at 18.8 µM;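 active means mean inhibition of the reporter signal across four replicates at the single tested dose of 50% or more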
Starred values were filed as active, the others as inactive; · = no result shown.

SMILES	HIF-2a block	TWEAK-Fn14 inh	TROY NFkB inh	EBV LMP1 NFkB	Peg3 prom inh-1	MITF TRPM1 inh	Peg3 prom inh-2	HIF-2a conf	HIF-1a counter	others
NS(=O)(=O)c1ccc(NC(=O)CSc2nc(Nc3ccccc3)nc(N3CCOCC3)n2)cc1	16.6	-23.6	-9.1	-1.2	-17.7	-36.8	·	·	·
CC(C)(C)c1ccc(Cn2c(=O)cnc3ccccc32)cc1	62.1*	92.1*	81.3*	63.0*	86.3*	48.7	77.3*	66.2*	86.2*
CC(C)C[C@H](NC(=O)c1[nH]cnc1C(=O)Nc1ccc(CNC(=O)OC(C)(C)C)cc1)C(=O)OCc1ccccc1	6.2	21.6	28.4	-5.8	38.7	1.9	·	·	·
O=C(NNC1=NS(=O)(=O)c2ccccc21)c1ccc(Cl)cc1	-37.1	-0.2	-18.6	7.7	23.9	-11.5	·	·	·
O=c1c2ccccc2cnn1-c1nc2ccccc2[nH]1	92.2*	97.2*	89.4*	85.0*	107.5*	93.3*	94.9*	94.5*	98.6*
O=c1[nH]cnc2c1nnn2C1OC(CO)C(O)C1O (stereo not drawn)	-10.1	-1.2	14.3	·	35.0	·	·	·	·
O=C(CN1C(=O)c2ccccc2S1(=O)=O)c1ccc2c(c1)OCCO2	90.2*	104.2*	82.8*	81.4*	108.5*	88.0*	95.6*	98.4*	103.6*	Mdm2 MdmX conf=100.5*
CNC(=O)COC(=O)c1ccccc1C(=O)c1ccc(Cl)c([N+](=O)[O-])c1	71.3*	101.0*	73.8*	7.5	100.1*	89.2*	98.9*	30.2	104.0*
CCCCN(C)CCNC(=O)c1ccc(Cn2c(=S)[nH]c3ccc(Br)cc3c2=O)cc1	-7.9	-37.0	-3.9	-10.6	-2.3	-22.7	·	·	·
CCOC(=O)c1ccc(-c2ccc(N3C(c4cccc(OC)c4)=Cc4ccc(F)cc4C3CC(C)=O)cc2)cc1F (stereo not drawn)	65.0*	36.1	29.0	·	·	·	·	26.4	27.4
Cc1ccc(/C=C2\SC(=S)N(CCCC(=O)Nc3ccccn3)C2=O)cc1	84.2*	79.4*	67.7*	55.7*	53.2*	79.3*	74.6*	·	·	Mdm2 MdmX conf=93.5*
CC(NC(=O)c1ccc([N+](=O)[O-])o1)C12CC3CC(CC(C3)C1)C2 (stereo not drawn)	64.2*	4.3	5.8	-8.8	86.2*	69.8*	76.7*	21.4	102.7*
CC(CN1CCCCC1)NC(=O)c1scnc1-c1ccccc1 (stereo not drawn)	9.1	0.5	-1.9	·	4.1	·	·	·	·
CCC1(O)C(=O)OCc2c1cc1n(c2=O)Cc2cc3cc(O)ccc3nc2-1 (stereo not drawn)	52.2*	70.4*	76.4*	86.3*	62.7*	69.6*	52.0*	17.4	101.6*
O=C(CN1C(=O)c2ccccc2S1(=O)=O)c1ccc2c(c1)OCCCO2	93.4*	102.0*	80.8*	85.7*	99.3*	82.4*	94.6*	98.7*	104.0*	Mdm2 MdmX conf=96.5*
O=C1C(Cl)=C(Nc2ccc(O)cc2)C(=O)c2ccccc21	93.9*	8.7	64.2*	61.4*	106.8*	97.0*	96.4*	·	·	Mdm2 MdmX conf=103.0*
Cc1nc2c(OCc3ccc(F)cc3)cccn2c1N(C)C(=O)CCC1CCCC1	-4.9	13.1	8.3	·	22.6	·	·	·	·
CCCS(=O)(=O)NC(=O)C1(C)CCN(C(=O)c2ccc3ccccc3c2)C1 (stereo not drawn)	22.6	9.6	8.0	·	-5.2	·	·	·	·
O=C(Nc1cccc(C(F)(F)F)c1)c1cccc2c(-c3cccnc3)coc12	-6.1	16.9	33.1	·	5.8	·	·	·	·
CC1CCCCN1CCCNC(=O)c1ccc2c(c1)NC(=O)CN2C (stereo not drawn)	8.1	19.7	17.1	3.9	-1.2	·	·	·	·
CC(C)C(OC(=O)CN1C(=O)c2ccccc2C1=O)C(=O)NC1CCCC1 (stereo not drawn)	5.0	35.7	-9.4	-5.5	12.6	-2.2	·	·	·
Cc1ccc(-c2nnc(SCC(=O)Nc3ccccc3F)o2)cc1	77.2*	86.5*	77.6*	78.6*	88.6*	76.4*	85.3*	88.7*	95.6*
CC(C)OCC(O)CS(=O)Cc1ccccc1 (stereo not drawn)	9.5	10.5	-1.3	-1.3	-0.9	8.1	·	·	·
Cc1cc(N2CCN(C)CC2)ccc1NC(=O)c1c2c(nc3ccccc13)CCN(Cc1ccccc1)C2	27.2	11.9	-85.0	77.1*	108.8*	86.7*	86.7*	·	·	Mdm2 MdmX conf=102.5*
